Screening results: PubChem BioAssay, National Center for Advancing Translational Sciences (NCATS)
Compounds with a hit are over-represented: about 4.6% of the library has one in this group of screens.
TR SRC2 fluor cs – alters Texas Red total fluorescence, flagging assay interference. TRb/SRC2 Texas Red total fluorescence interference. Potency, µM (top dose mostly 106 µM). actives 0.29% (n = 280,000). AID 1479; active = well fitted curve in either direction with a large enough effect; inconclusive = small, poorly fitted or top-dose-only effect
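Flags fluorescent or light-absorbing compounds by total fluorescence, S + 2P, at 555 nm excitation and 632 nm emission. Mixture: 20 nM Texas Red SRC2 peptide, 0.6 uM human TRb LBD, 1 uM T3, 5% DMSO; compound exposure 5 h at ambient temperature.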
Tau fluor cs – counter-screen for tau fibril formation inhibitors; tau K18 P301L Alexa594 fluorescence, heparin fibrillization; Potency, µM (series often up to 57.7 µM); actives 0.93% (n = 280,000); AID 1463; note: nearly all actives have a fitted effect of over 55% in size
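Human K18 P301L tau (15 uM unlabeled plus 0.24 uM Alexa 594-labeled, final) in 100 mM sodium acetate pH 7 was mixed with compound and 20 uM heparin and incubated 6 hr at 37 C.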
Tau FP inhib – tau fibrillization inhibition (FP); Potency, µM (highest dose often 57.7 µM), hits mostly inhibitors; P10636; actives 0.39% (n = 280,000); K18 P301L tau heparin fibrillization, Alexa594 FP, 6 h; AID 1468; note: nearly all actives have a fitted effect of over 55% in size
Target sequence (P10636 561-689 P618L limits assumed): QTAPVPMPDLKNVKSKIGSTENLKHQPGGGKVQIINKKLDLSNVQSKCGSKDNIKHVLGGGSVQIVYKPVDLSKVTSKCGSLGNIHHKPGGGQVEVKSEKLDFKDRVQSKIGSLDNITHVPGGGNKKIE
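Steps: dispense K18 P301L tau (15 uM plus 0.24 uM Alexa 594 tracer, final) in pH 7 sodium acetate; add compound; add heparin (20 uM final); incubate 6 hr, 37 C; add ThT (30 uM final); after 1 hr ambient, read FP.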
TRb SRC2 PPI – inhibitors of human thyroid hormone receptor beta-SRC2 interaction. TRbeta-SRC2 peptide binding, fluorescence polarization; receptor liganded with 1 µM T3. actives 0.065% (n = 280,000). Potency, µM (top dose mostly 106 µM), most hits filed as inhibitors. P10828. AID 1469; note: nearly all actives have a fitted effect of over 50% in size
Target sequence (P10828 whole entry, looked up): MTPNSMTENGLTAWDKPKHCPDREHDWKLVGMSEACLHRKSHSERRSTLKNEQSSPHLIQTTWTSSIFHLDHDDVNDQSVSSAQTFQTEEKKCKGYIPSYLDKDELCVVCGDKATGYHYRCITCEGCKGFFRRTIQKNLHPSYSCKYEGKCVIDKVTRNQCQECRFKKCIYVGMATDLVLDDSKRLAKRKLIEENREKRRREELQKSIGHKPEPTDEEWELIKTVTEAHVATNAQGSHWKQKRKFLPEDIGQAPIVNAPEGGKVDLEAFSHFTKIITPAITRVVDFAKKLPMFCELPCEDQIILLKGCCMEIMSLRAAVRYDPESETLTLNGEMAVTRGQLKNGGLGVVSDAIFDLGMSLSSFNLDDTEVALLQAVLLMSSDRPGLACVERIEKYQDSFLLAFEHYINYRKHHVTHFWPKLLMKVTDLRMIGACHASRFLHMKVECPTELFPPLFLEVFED
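Assay buffer: 20 mM Tris-HCl, 100 mM NaCl, 10% glycerol, 1 mM EDTA, 0.01% NP-40, 1 mM DTT, 1 uM T3, 5% DMSO; TRb LBD 0.6 uM, Texas Red SRC2 20 nM; FP after 5 hr.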
Tau ThT inhib – blocks human tau fibril formation measured by thioflavin T | P10636 | recombinant tau K18 P301L (four-repeat tau fragment), heparin-induced fibrillization, ThT fluorescence | Potency, µM (top dose mostly 57.4 µM), usual class: inhibitors | actives 2.1% (n = 270,000) | AID 1460; note: nearly all actives have a fitted effect of over 55% in size
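Aggregation was driven by heparin (20 uM final) acting on recombinant tau […] bearing P301L in 100 mM sodium acetate pH 7; fibrils were detected with Thioflavin T.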
PNC assembly inh – perinucleolar compartment assembly inhibition; PC3M PTB-GFP, PNC prevalence imaging, 16 h; stronger effect = lower value; activity change (PNC), negative = inhibition, % at 10 µM; actives 3.1% (n = 140,000);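 active = readout at or below -70, meaning at least 70% loss of cells showing the perinucleolar compartment, a nuclear body marking cancer cells; inconclusive = readout between -30 and a set limit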
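Compounds are pinned in duplicate onto adhered PC3M cells stably expressing GFP-tagged PTB and incubated 16 h at 37 C. Cells are then fixed, nuclei stained with Hoechst, and PNC-positive cells counted.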
Large screens that a line does not name were inactive; [ ] = remark or other dose. Unless noted, calls come from the whole dose curve; as a rule, active = well fitted curve in the direction sought with a large enough effect; inconclusive = small, poorly fitted or top-dose-only effect, or another doubt; inactive = no such curve, though single readings can be large; an effect the other way counts as inactive or inconclusive.

COc1ccccc1CNC(=O)C1CC(=O)N(c2ccc(C)c(C)c2)C1 (stereo not given)	PNC assembly inh -81
O=C(Nc1cc(C(F)(F)F)ccc1N1CCCC1)c1cccnc1	PNC assembly inh -89
O=C(c1ccc2c(=O)n(-c3ccccc3)c(=O)[nH]c2c1)N1CCN(c2ccc(F)cc2)CC1	none
COc1ccccc1N1CCN(C(=O)c2oc3ccc(Br)cc3c2C)CC1	PNC assembly inh -95
CCOC(=O)c1[nH]c(C)c(C(=O)OCCOc2cccc(C)c2)c1C	PNC assembly inh inconclusive
O=C1C(Cl)=C(Nc2ccc3cn[nH]c3c2)C(=O)c2ccccc21	Tau fluor cs 1.4µM[quencher], Tau FP inhib 7.9µM, Tau ThT inhib 1.8µM (no result: PNC assembly inh)
CCOc1ccc(-c2c(C)nn3c(C)c(C(=O)Nc4cc(C)cc(C)c4)cnc23)cc1OCC	TR SRC2 fluor cs inconclusive (no result: PNC assembly inh)
O=C(O)C1Cc2ccccc2CN1C(=O)c1ccccc1Cl (stereo not given)	none
O=C(Cn1ncc(Cl)c(Cl)c1=O)N1CCOCC1	none (no result: PNC assembly inh)
COc1cccc(/C=N/c2oc(-c3ccccc3)cc2C#N)c1O	Tau ThT inhib 14.1µM, PNC assembly inh inconclusive
Cc1ccc(/C=N/Nc2nc3ccccc3[nH]2)s1	Tau fluor cs inconclusive, Tau FP inhib inconclusive, Tau ThT inhib 7.9µM
CCNC(=O)NS(=O)(=O)c1cnccc1Nc1cccc(Cl)c1	PNC assembly inh -90
O=[N+]([O-])c1ccc(Cl)c(/C=N/N2CCN(Cc3ccccc3Cl)CC2)c1	PNC assembly inh inconclusive
O=C(Cc1nc(-c2ccc([N+](=O)[O-])cc2)cs1)Nc1ccccc1	Tau ThT inhib inconclusive, PNC assembly inh -100 (no result: TR SRC2 fluor cs, TRb SRC2 PPI)
COc1cc(-c2[nH]ncc2CN2CCN(Cc3cccs3)CC2)cc(OC)c1OC	none (no result: PNC assembly inh)
Cc1cc(-n2c(C)cc(C(=O)CSc3nnc4sc5ccccc5n34)c2C)no1	none
O=c1ccc(Oc2nc(N3CCOCC3)nc(N3CCOCC3)n2)nn1-c1ccccc1	none
COc1ccc(-c2noc(CCC(N)=O)n2)cc1OC	PNC assembly inh -113
Cc1ccc(O)c(N=Cc2cccs2)c1	Tau fluor cs inconclusive, Tau FP inhib inconclusive, Tau ThT inhib 25µM, PNC assembly inh inconclusive
COc1ccc(N=N/C(=C\O)C(=O)c2ccco2)cc1	Tau fluor cs inconclusive, Tau ThT inhib 8.9µM (no result: PNC assembly inh)
Cc1ccc(-n2ncc3c(Nc4cccc(Cl)c4)ncnc32)c(C)c1	Tau fluor cs inconclusive, Tau FP inhib 25.1µM (no result: PNC assembly inh)
CC1CC(=O)C2=C(C1)Nc1ccccc1SC2c1ccc(F)cc1 (stereo not given)	Tau fluor cs inconclusive, PNC assembly inh -85
CC(C)COC(=O)/C(C#N)=C\c1ccc(-c2ccccc2Cl)o1	Tau ThT inhib inconclusive (no result: PNC assembly inh)
Cc1ccc(NC(=O)CN(C)C(=O)CSc2nnc(C(F)(F)F)n2C)cc1	Tau ThT inhib inconclusive (no result: PNC assembly inh)
CN1c2ccccc2N(C)C1(C)c1cccc2ccccc12	Tau FP inhib inconclusive, Tau ThT inhib 16µM, PNC assembly inh inconclusive
CCCNC(=O)c1c(N)n(-c2ccc3c(c2)OCO3)c2nc3ccccc3nc12	Tau ThT inhib inconclusive
COc1ccc(C(=O)CSc2n[nH]c(-c3ccco3)n2)cc1	Tau ThT inhib inconclusive, PNC assembly inh -107
CN(C)c1ccc(N=Nc2nc3ccccc3n2C)cc1	Tau fluor cs 13µM[quencher], Tau FP inhib inconclusive, Tau ThT inhib 0.5µM (no result: PNC assembly inh)
Cc1cccc(NC(=O)CSc2nc(N)cc(N)n2)c1	none
Cc1c(Cc2ccccc2)sc(/N=C/c2ccc3ccccc3c2)c1C(N)=O	PNC assembly inh -103
CC(C)COP(=O)(OCC(C)C)C(O)c1ccc(N(C)C)cc1 (stereo not given)	none (no result: PNC assembly inh)
CCOC(=O)c1ccc(NC(=O)Cn2nc(SC)c(S(=O)(=O)c3ccc(Cl)cc3)c2N)cc1	Tau fluor cs inconclusive, Tau FP inhib 13µM (no result: PNC assembly inh)
Cc1ccc(C)c(CSc2nc3ccncc3n2CC(=O)Nc2ccc(N(C)C)cc2)c1	Tau fluor cs 10µM[quencher], Tau FP inhib inconclusive, Tau ThT inhib inconclusive (no result: PNC assembly inh)
Cc1ccc(CN2CCN(/N=C/c3cccs3)CC2)cc1	PNC assembly inh -99
S=C(NCc1ccccc1Cl)NC1CCCC1	PNC assembly inh -88
Cc1cc(/C=N\NC(=O)COc2cccc3cccnc23)c(C)n1-c1ccccc1	Tau fluor cs inconclusive, Tau ThT inhib 25µM
COc1ccc(-c2cn3cccnc3n2)cc1NC(=O)Nc1ccc(Cl)cc1	Tau fluor cs 14µM[quencher], Tau ThT inhib inconclusive (no result: PNC assembly inh)
CCS/C(N)=N/N=C/c1cc(C)ccc1O	Tau ThT inhib inconclusive
COC1=CC(=O)C(O)=C/C1=C\C=C\c1ccccc1	Tau fluor cs inconclusive, Tau FP inhib 16µM, Tau ThT inhib 7.9µM (no result: PNC assembly inh)
CCOCCCNc1nc2c(c(=O)n(C)c(=O)n2C)n1CCCc1ccccc1	none
Cc1ncc(N=Nc2ccccc2Cl)c(-c2ccccc2)n1	Tau fluor cs inconclusive, Tau ThT inhib inconclusive
CCOC(=O)CSc1nc(C)c2cc(OC)ccc2n1	none
Cc1ccc(C(C)C)c(Oc2nnnn2-c2ccccc2)c1	PNC assembly inh inconclusive
Cc1cccc(OCCNc2cc(N3CCOCC3)ccc2[N+](=O)[O-])c1	Tau fluor cs inconclusive, Tau ThT inhib 7.9µM, PNC assembly inh inconclusive
O=C(O)CCNc1cc2ccccc2cc1C(=O)O	Tau FP inhib inconclusive, Tau ThT inhib 16µM
Nc1c(C(=O)NC2CC2)sc2nc3c(c(-c4ccco4)c12)CC/C3=C/c1ccco1	Tau fluor cs inconclusive, Tau FP inhib inconclusive, Tau ThT inhib 8.9µM
CC(C)/C=C1\CC/C(=C\c2cccnc2)C1=O	Tau ThT inhib inconclusive (no result: PNC assembly inh)
N#Cc1ccc(/C=N/NC(=O)c2cc(-c3cccs3)nc3ccccc23)cc1	Tau fluor cs inconclusive, Tau FP inhib inconclusive
COCCN(C(=O)Nc1ccc(OC)cc1OC)C1CCN(C(C)C)CC1	none
